An excerpt weighted towards active compounds, which were near 6.3% of everything screened.
VP16 counter: counter-screen for ROR gamma inhibitors: Gal4-VP16 reporter; Potency, µM (doses to about 53.6 µM), actives largely listed as inhibitors; AID 2546; Drosophila S2 Gal4-VP16 UAS-luciferase, luminescence, 20 h; 310,000 compounds, 3.5% hits;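 further: Gal4-VP16 expression switched on by copper sulfate through the metallothionein promoter; nearly all actives have a fitted effect of over 50% in size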
ATXN viability: reduces viability in counter-screen for ATXN expression inhibitors. AID 651635. Potency, µM (titrated, usually from 56.7 µM), actives largely listed as cytotoxic. S2 cells (HEK-293 line with an ATXN2-luciferase reporter) viability, CellTiter-Fluor protease fluorescence, 24 h. 400,000 compounds, 0.49% hits; further: nearly all actives have a fitted effect of over 40% in size
HepG2 viability: counter-screen for TGF-b inhibitors: cytotoxicity in HepG2 cells. HepG2 CAGA-GFP viability, ATP luminescence, 18 h. 410,000 compounds, 0.76% hits. Potency, µM (series often up to 46.1 µM), most hits filed as cytotoxic
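HepG2 CAGA-GFP cells (1000/well, DMEM with 1% FBS) received compound, then TGF-beta at 500 pg/mL final, and were incubated 18 hours at 37 degrees C. Viability was read by CellTiter-Glo luminescence. Media-only wells were set as complete cell-killing and DMSO as no toxicity.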
TGFb SMAD3 inh: inhibitors of TGF-b signaling | Potency, µM (series often up to 46.1 µM), actives largely listed as inhibitors | AID 588855 | HepG2 CAGA-GFP TGF-b/SMAD3 reporter, GFP fluorescence, 18 h; TGF-beta stimulated, 500 pg/mL final | 410,000 compounds, 1.2% hits; further: nearly all actives have a fitted effect of over 65% in size
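Read-out: total well GFP (ex488/em500-530) summed from mean per-cell fluorescence. Cells: HEPG2 CAGA-GFP, 1% FBS DMEM, 18 h at 37 degrees C with 500 pg/mL final TGF-beta. Unstimulated wells served as the full-inhibition control; stimulated DMSO wells = 0%.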
RORgamma inh: ROR gamma (mouse) transcription inhibition; P51450; Drosophila S2 Gal4-RORgamma UAS-luciferase reporter, 20 h; Potency, µM (titrated, usually from 53.6 µM), most hits filed as inhibitors; 310,000 compounds, 5.4% hits; AID 2551; further: nearly all actives have a fitted effect of over 60% in size
Target sequence (P51450 whole entry, looked up, the tested form may be a part): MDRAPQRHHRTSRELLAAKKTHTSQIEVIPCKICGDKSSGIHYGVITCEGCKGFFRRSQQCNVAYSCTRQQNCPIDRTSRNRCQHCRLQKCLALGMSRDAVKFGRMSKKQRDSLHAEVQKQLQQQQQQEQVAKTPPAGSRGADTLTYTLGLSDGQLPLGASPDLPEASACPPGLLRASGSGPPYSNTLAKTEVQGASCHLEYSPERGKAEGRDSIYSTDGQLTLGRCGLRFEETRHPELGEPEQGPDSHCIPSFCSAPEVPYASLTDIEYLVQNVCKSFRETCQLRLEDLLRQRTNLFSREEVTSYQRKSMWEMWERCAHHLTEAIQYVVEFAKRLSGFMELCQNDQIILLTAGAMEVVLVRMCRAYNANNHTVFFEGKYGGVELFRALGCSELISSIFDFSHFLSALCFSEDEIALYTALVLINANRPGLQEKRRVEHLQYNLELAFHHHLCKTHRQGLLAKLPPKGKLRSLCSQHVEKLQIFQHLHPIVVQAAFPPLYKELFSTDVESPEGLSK
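Using a luciferase readout, inhibitors were identified by reduced reporter activity in Drosophila cells coexpressing a copper-inducible Gal4–ROR gamma fusion and UAS-driven Photinus luciferase, incubated 20 hr after 700 uM copper sulfate.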
ATXN2 expr inh: reduces ATXN2 reporter expression in HEK-293 cells; HEK-293 ATXN2-luciferase reporter, luminescence, 24 h; Potency, µM (doses to about 57 µM), actives largely listed as inhibitors; 360,000 compounds, 0.72% hits; further: nearly all actives have a fitted effect of over 55% in size
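ATXN2-luciferase reporter cells (luciferase flanked by upstream and downstream ATXN2 gene portions) were treated 24 h at 37 °C with compounds at up to 57 uM. SteadyGlo luminescence gave expression; GF-AFC fluorescence gave viability.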
Each line names hits and unclear results; the compound was inactive in the other large screens. The call rests on the fitted dose curve; in most records, active means well fitted curve in the direction sought with a large enough effect; inconclusive means small, poorly fitted or top-dose-only effect, or another doubt; inactive means no such curve, though single readings can be large; an effect the other way counts as inactive or inconclusive.

CCn1c(=O)cc(OCC(=O)N2CCN(c3ccc(OC)cc3)CC2)c2ccccc21	TGFb SMAD3 inh inconclusive (no result: VP16 counter, RORgamma inh)
Cc1c(NC(=O)c2ccc([N+](=O)[O-])o2)cccc1-c1nc2ncccc2o1	VP16 counter inconclusive, ATXN viability inconclusive, HepG2 viability 25.1µM, TGFb SMAD3 inh inconclusive, RORgamma inh inconclusive, ATXN2 expr inh inconclusive
Cc1cccc(Cn2c(=O)n3nc(-c4ccccc4)nc3c3ccccc32)c1	TGFb SMAD3 inh inconclusive (no result: VP16 counter, RORgamma inh)
CN(C)CCP(=O)(c1ccccc1)c1ccccc1	none
CCCCC(=O)Nc1cccc(NC(=S)NC(=O)Cc2ccccc2)c1	RORgamma inh inconclusive
COc1cccc(CN2CCN(Cc3cc4ccccc4o3)CC2CCO)c1 (centres undefined)	none
Cc1ccc(OCCCSc2nc(-c3ccc(C(C)(C)C)cc3)nc3cc(=O)[nH]n23)cc1C	TGFb SMAD3 inh inconclusive (no result: VP16 counter, RORgamma inh)
CC1CCCC(NC(=O)CSC2CCCCC2)C1C (centres undefined)	VP16 counter inconclusive
CCNC(=S)NNC(=O)c1c(Cl)c(C)nn1C	VP16 counter inconclusive, RORgamma inh 6.3µM
Cc1ccc2c(C(=O)CNc3nc(C)c(C)s3)c(C)[nH]c2c1	TGFb SMAD3 inh inconclusive (no result: VP16 counter, ATXN viability, RORgamma inh, ATXN2 expr inh)
CC(=O)Nc1ccc(Nc2cc(C)nc3c(-c4ccc(Cl)cc4)c(C)nn23)cc1	VP16 counter 7.1µM, ATXN viability inconclusive, RORgamma inh 11µM, ATXN2 expr inh inconclusive
O=C(CN1C(=O)COc2ccc(S(=O)(=O)N3CCCCC3)cc21)NCc1ccc(Cl)cc1	TGFb SMAD3 inh inconclusive
O=C(Nc1ccc(F)c(Cl)c1)C1Cc2c(-c3ccco3)ccnc2O1 (centres undefined)	TGFb SMAD3 inh 13µM, ATXN2 expr inh inconclusive (no result: VP16 counter, RORgamma inh)
CCC(=O)Oc1ccc2c(c1)CC[C@@H]1[C@@H]2CC[C@]2(C)[C@@H](OC(=O)CC)CC[C@@H]12	none (no result: VP16 counter, HepG2 viability, TGFb SMAD3 inh, RORgamma inh, ATXN2 expr inh)
O=C(COc1ccc(Cl)cc1Cl)NC(=S)Nc1ccc(CN2CCOCC2)cc1	VP16 counter inconclusive, RORgamma inh 16µM
Cc1cccc(Nc2nc(N)nc(CN3CCN(c4ccccc4F)CC3)n2)c1	none (no result: VP16 counter, RORgamma inh)
Cc1ccccc1NC(=O)c1c(NC(=O)c2ccco2)sc2c1CCC(C(C)(C)C)C2 (centres undefined)	none (no result: VP16 counter, RORgamma inh)
CCCCCCCN(C(=O)CCl)c1cccc(C)c1	VP16 counter inconclusive, TGFb SMAD3 inh inconclusive, RORgamma inh inconclusive, ATXN2 expr inh 25µM (no result: ATXN viability)
O=C(CC(SCc1ccco1)c1ccc(O)cc1)c1cccs1 (centres undefined)	RORgamma inh 0.89µM
Oc1c(C(c2ccccc2F)N2CCOCC2)sc2nc(-c3ccco3)nn12 (centres undefined)	none (no result: VP16 counter, RORgamma inh)
Cc1csc(SCC(=O)Nc2sc3c(c2C#N)CCC3)n1	none
CCOc1cc(C(=S)N2CCCCC2)ccc1OS(=O)(=O)c1ccc(Cl)cc1	RORgamma inh 10µM
COc1cccc2sc(Nc3nnc(-c4ccc(F)cc4)o3)nc12	VP16 counter 5.01µM, HepG2 viability 12.6µM, RORgamma inh 2.24µM, ATXN2 expr inh inconclusive (no result: ATXN viability)
COc1ccc2sc(-c3ccc(N(C)C)cc3)c(C#Cc3cncn3C)c2c1	HepG2 viability 8.9µM, TGFb SMAD3 inh inconclusive, ATXN2 expr inh inconclusive (no result: VP16 counter, ATXN viability, RORgamma inh)
Cc1cc(C)c2c(=O)n(CC(=O)NCCCN3CCN(c4ccccc4F)CC3)sc2n1	VP16 counter 5µM, ATXN viability 19µM, TGFb SMAD3 inh inconclusive, RORgamma inh 3.5µM, ATXN2 expr inh inconclusive
Cc1cc(C)n(CC(=O)N2CCC(n3c(C(C)C)nc4cccnc43)CC2)n1	none (no result: VP16 counter, HepG2 viability, TGFb SMAD3 inh, RORgamma inh, ATXN2 expr inh)
COc1ccccc1-c1ccnc(-n2ncc(C(=O)N(C)C(C)c3nc(C)cs3)c2C2CC2)n1 (centres undefined)	none (no result: VP16 counter, HepG2 viability, TGFb SMAD3 inh, RORgamma inh, ATXN2 expr inh)
CCCCc1nc2n[nH]c(N)c2c2c1CCCC2	none
N=c1oc2cc(O)ccc2cc1C(=O)Nc1ccc(Cl)cc1	VP16 counter 2µM, RORgamma inh 2.2µM (no result: ATXN viability)
CCOC(=O)Cc1csc(NC(=S)NC(=O)c2ccc([N+](=O)[O-])cc2)n1	VP16 counter inconclusive, RORgamma inh 10µM
Cc1ccc2c(=O)c(C(=O)c3ccccc3)cn(CC(=O)Nc3ccccc3)c2n1	none (no result: VP16 counter, RORgamma inh)
O=S(=O)(NCCc1ccccc1)c1ccc(N2CCCCS2(=O)=O)cc1	TGFb SMAD3 inh inconclusive (no result: VP16 counter, RORgamma inh)
O=C(NC(=S)Nc1ccccc1N1CCCC1)c1ccccc1[N+](=O)[O-]	VP16 counter 4µM, TGFb SMAD3 inh inconclusive, RORgamma inh 2.8µM
CCCSc1ncc(Cl)c(C(=O)N(Cc2ccccc2)c2ccc(OC)cc2)n1	none (no result: VP16 counter, ATXN viability, TGFb SMAD3 inh, RORgamma inh, ATXN2 expr inh)
